Sampled rows, rich in hits. Any-hit rate of the full collection: about 6.8%.
Pf Dd2 inh = P. falciparum Dd2 growth inhibitors, primary screen, SYBR Green fluorescence, single dose replicates; 72 h; stronger effect = lower value; activity change, % at 10 µM; actives 2.3% (n = 94,000); AID 1159554, 2015; in the data active = activity change below about -80%; inconclusive = no clear call, values can overlap the other calls
T cruzi growth-1 = T. cruzi intracellular proliferation inhibitors, primary screen, cell-based, beta-gal Tulahuen parasites, NIH3T3 host, luminescence; actives 5.9% (n = 77,000); T. cruzi beta-gal in NIH3T3, GalScreen luminescence, 90 h; inhibition, % at 8.34 µM;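 active = mean inhibition above about 93%, with at least 55% of replicates each passing it, limit read from the data, passing the limit was not always enough; inconclusive = only one of those two conditions holds; inactive = neither condition holds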
C diff growth = C. difficile growth inhibitors, primary screen, HTS; actives 0.25% (n = 86,000); growth activity, negative = inhibition, % at 16 µg/mL (by protocol); Clostridium difficile clinical isolate growth, OD600, 24 h; stronger effect = lower value; AID 1259249, 2017;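 active = mean growth activity at or below -80% and every replicate also at or below -80%; inconclusive = mean at or below -80% but some replicate above -80%; inactive = mean growth activity above -80%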;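 note: 0% = DMSO wells and -100% = levofloxacin 16 µg/mL wells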
T cruzi growth-2 = T. cruzi intracellular proliferation inhibitors, confirmation, cell-based, NIH3T3 host, beta-gal parasite, luminescence, cherry-pick. T. cruzi beta-gal in NIH3T3, GalScreen luminescence, 90 h. shares compounds with T cruzi growth-1. actives 72% (n = 5,600). inhibition, % at 8.35 µM. AID 651739, 2012;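 active = mean replicate inhibition above about 95% and at least 55% of replicates individually reaching it, limit read from the data; inconclusive = only one of the two criteria is met; inactive = neither criterion is met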
T cruzi growth-3 = inhibitors of intracellular T. cruzi replication, confirmation, NIH3T3 host cells, beta-gal parasites, cherry-pick, set 2. shares compounds with T cruzi growth-1. T. cruzi beta-gal in NIH3T3, GalScreen luminescence, 90 h. inhibition, % at 2.09 µM. actives 21% (n = 5,600). AID 651740, 2012;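 active = mean inhibition above about 95%, with at least 55% of replicates also reaching it, limit read from the data; inconclusive = meets just one of the two conditions; inactive = meets neither condition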;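 note: plate controls were neutral control median for no effect and positive control median for full effect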
NIH3T3 tox = cytotoxicity in mouse NIH/3T3 fibroblasts, confirmation, cytotoxicity control for T. cruzi proliferation inhibitor project, cell-based, cherry-pick, single point | NIH/3T3 viability, CellTiter-Glo ATP luminescence, 90 h | actives 14% (n = 5,600) | AID 651742, 2012 | shares compounds with T cruzi growth-1 | cytotoxicity (signal decrease), % at 8.35 µM;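 active = mean signal decrease across replicates above about 35% based on untreated-well scatter, with enough replicates individually passing, limit read from the data; inconclusive = no rule stated though some were filed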;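 note: 0% = median of neutral control wells and 100% = median of positive control wells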
3T3 cytotox 2 = NIH/3T3 fibroblast cytotoxicity, confirmation, cytotoxicity control, cell-based, cherry-pick, single point, set 2; shares compounds with T cruzi growth-1; NIH/3T3 viability, CellTiter-Glo ATP luminescence, 90 h; inhibition, % at 24.9 µM; actives 56% (n = 5,600); AID 651744, 2012;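 active = mean loss of cell viability signal at or above a set limit, and enough replicates individually reaching it; inconclusive = meets only the mean limit or only the replicate share; inactive = meets neither condition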;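 note: 0% = median of neutral control wells and 100% = median of positive control wells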
* hit, by the source's call; ? = inconclusive; nt = no result shown; ! = a repeat was not active.

SMILES | Pf Dd2 inh | T cruzi growth-1 | C diff growth | T cruzi growth-2 | T cruzi growth-3 | NIH3T3 tox | 3T3 cytotox 2
C[C@@H]1CN([C@@H](C)CO)C(=O)c2cc(NC(=O)c3ccncc3)ccc2O[C@@H](C)CCCCO[C@H]1CN(C)S(=O)(=O)c1ccc(F)cc1 | -78 | 46 | -3 | nt | nt | nt | nt
COc1cccc(-c2ccc([C@H]3[C@@H](CO)N(C(=O)Cc4ccccc4)[C@H]3C#N)cc2)c1 | -73 | 97* | 10 | 96* | 99* | 21 | 37*
O=C(CN1CCOCC1)N[C@@H]1CC[C@H](CCn2cc(C3CCCCC3)nn2)O[C@H]1CO | 2 | -5 | -4 | nt | nt | nt | nt
COc1ccccc1NC(=O)N1CCCCN2[C@@H](CO)[C@H](c3ccc(C#Cc4ccccc4)cc3)[C@@H]2C1 | ? | 112* | 8 | 92 | 108* | 118* | 104*
C[C@@H]1CN([C@H](C)CO)S(=O)(=O)c2ccc(C#Cc3ccccc3)cc2O[C@@H]1CN(C)C(=O)Nc1ccccc1 | -6 | 44 | -5 | nt | nt | nt | nt
C[C@H](O)C#Cc1ccc([C@@H]2[C@H](CO)N3CCCCN(CC4CCOCC4)C[C@@H]23)cc1 | 1 | -36 | 0 | nt | nt | nt | nt
CN1CCN(C(=O)C[C@@H]2CC[C@@H]3[C@H](COC[C@H](O)CN3Cc3cccc(-c4ccncc4)c3)O2)CC1 | -4 | 55 | nt | nt | nt | nt | nt
C[C@H](CO)N1C[C@H](C)[C@H](CN(C)Cc2ccc(Oc3ccccc3)cc2)Oc2c(NC(=O)NC3CCCCC3)cccc2C1=O | 6 | ? | 16 | 100* | 105* | ? | 52*
O=C(NCC[C@@H]1CC[C@@H](NC(=O)C2CC2)[C@@H](CO)O1)c1cnccn1 | -1 | nt | -3 | nt | nt | nt | nt
COc1ccc2c3c(n(C)c2c1)[C@H](CO)N(CC1CC1)CC31CCN(C(=O)CN(C)C)CC1 | -42 | nt | 5 | nt | nt | nt | nt
COc1cccc(C(=O)Nc2ccc3c(c2)C(=O)N(C)C[C@@H](OC)[C@@H](C)CN(C)[C@H](C)CO3)c1 | 27 | 10 | nt | nt | nt | nt | nt
C[C@@H]1CCCCO[C@@H](CN(C)CC2CCCCC2)[C@H](C)CN([C@@H](C)CO)C(=O)c2cc(NC(=O)Nc3ccc(F)cc3)ccc2O1 | -74 | 114* | 6 | 99* | 77 | 21 | 106*
C[C@H]1CN([C@@H](C)CO)C(=O)Cc2cc(NC(=O)Nc3cccc4ccccc34)ccc2O[C@@H]1CN(C)CC1CC1 | -62 | 12 | -3 | nt | nt | nt | nt
C[C@H](CO)N1C[C@H](C)[C@H](CN(C)C(=O)Nc2ccc(F)cc2)OCCCC[C@H](C)Oc2ccc(NC(=O)Nc3cccc4ccccc34)cc2C1=O | 8 | 78 | 2 | nt | nt | nt | nt
C[C@H](CO)N1C[C@H](C)[C@@H](CN(C)Cc2ccc(C(=O)O)cc2)OCCCC[C@H](C)Oc2ccc(NS(=O)(=O)c3ccc(F)cc3)cc2C1=O | 16 | 22 | -10 | nt | nt | nt | nt
COc1ccccc1-c1ccc2c(c1)O[C@H](CN(C)C)[C@@H](C)CN([C@H](C)CO)S2(=O)=O | -11 | 19 | -7 | nt | nt | nt | nt
CC(C)CC#Cc1ccc2c(c1)O[C@@H](CN(C)C(=O)Cc1ccccn1)[C@@H](C)CN([C@@H](C)CO)S2(=O)=O | -39 | 31 | -2 | nt | nt | nt | nt
Cc1ccc(S(=O)(=O)Nc2ccc3c(c2)C(=O)N([C@@H](C)CO)C[C@@H](C)[C@@H](CN(C)S(=O)(=O)c2c(C)noc2C)OCCCC[C@@H](C)O3)cc1 | -26 | 98* | 5 | 107* | 58 | 17 | -9
C[C@@H]1CCCCO[C@@H](CN(C)Cc2ccccc2)[C@H](C)CN([C@@H](C)CO)C(=O)c2cc(NC(=O)Nc3ccc4c(c3)OCO4)ccc2O1 | -77 | 92 | 6 | nt | nt | nt | nt
COCC#Cc1cnc2c(c1)C(=O)N([C@@H](C)CO)C[C@@H](C)[C@H](CN(C)Cc1ccc(-c3ccccc3)cc1)O2 | -44 | 120* | 2 | 109* | 62 | 46* | 106*
COc1ccc2c3c(n(C)c2c1)[C@@H](CO)N(Cc1cccnc1)CC31CCN(Cc2cccnc2)CC1 | 33 | nt | nt | nt | nt | nt | nt
CC(C)CC#Cc1ccc2c(c1)O[C@@H](CN(C)Cc1cccnc1)[C@H](C)CN([C@H](C)CO)S2(=O)=O | nt | 87 | 21 | nt | nt | nt | nt
C/C=C/c1ccccc1[C@@H]1[C@H](C#N)N(c2ncc(CC)s2)[C@H]1CO | -8 | nt | -4 | nt | nt | nt | nt
CO[C@H]1CC[C@H]2CCN(C)C(=O)[C@@H](C)[C@H](OC)CN(C)C(=O)c3cc(C#N)ccc3OC[C@H]1O2 | 16 | 1 | nt | nt | nt | nt | nt
CC(C)NC(=O)N(C)C[C@@H]1OCCCC[C@H](C)Oc2ccc(NC(=O)C3CCCCC3)cc2C(=O)N([C@@H](C)CO)C[C@@H]1C | -53 | 22 | 0 | nt | nt | nt | nt
SMILES | Pf Dd2 inh | T cruzi growth-1 | C diff growth | T cruzi growth-2 | T cruzi growth-3 | NIH3T3 tox | 3T3 cytotox 2
Cc1ccc(S(=O)(=O)N(C)C[C@@H]2OCCCC[C@@H](C)Oc3ccc(NS(=O)(=O)c4cccs4)cc3C(=O)N([C@H](C)CO)C[C@@H]2C)cc1 | -56 | 61 | nt | nt | nt | nt | nt
CCCC#Cc1ccc([C@H]2[C@@H](CO)N3C(=O)CN(C(=O)NC4CCCC4)C[C@@H]23)cc1 | -8 | nt | 1 | nt | nt | nt | nt
COc1ccc(CN2C[C@H](C)[C@@H](OC)CN(C)C(=O)c3ccc(NC(=O)c4nc5ccccc5s4)cc3OC[C@H]2C)cc1 | -52 | ? | 5 | 110* | 114* | 2 | 6
C[C@@H](O)C#Cc1ccc([C@H]2[C@H](CO)N3CCCCN(S(=O)(=O)Cc4ccccc4)C[C@@H]23)cc1 | -22 | 67 | -7 | nt | nt | nt | nt
C[C@@H]1CN([C@H](C)CO)S(=O)(=O)c2ccc(-c3cccc(F)c3)cc2O[C@H]1CN(C)C(=O)c1cccc(F)c1 | -57 | 83 | 8 | nt | nt | nt | nt
Cc1ccc(S(=O)(=O)N(C)C[C@@H]2OCCCC[C@H](C)Oc3ccc(NC(=O)NC(C)C)cc3C(=O)N([C@@H](C)CO)C[C@@H]2C)cc1 | -67 | 81 | -11 | nt | nt | nt | nt
C[C@@H]1CCCCO[C@@H](CN(C)CC2CCCCC2)[C@@H](C)CN([C@@H](C)CO)C(=O)c2cc(NS(C)(=O)=O)ccc2O1 | -20 | 104* | 6 | 59 | -3 | 0 | -19
COc1cccc(-c2ccc3n(c2=O)C[C@@H]2[C@@H](CO)[C@H](C(=O)N(C)C)N(C(=O)C4CCCC4)[C@H]32)c1 | 9 | 82 | 0 | nt | nt | nt | nt
